From paper PMC5540273 (PLoS ONE, 2017)

Legend:
Settings in all cases: concentration: 1 μM, replicates: in singlicate; n = 1
ALK = system: ALK
AMPK-alpha1 = system: T1, AMPK-alpha1
T1 construct: gene PRKAA1

AMPK-alpha2 = system: T2, AMPK-alpha2
T2 construct: gene PRKAA2

ANKK1 = system: ANKK1
ARK5 = system: T3, ARK5
T3 construct: gene NUAK1

ASK1 = system: T4, ASK1
T4 construct: gene MAP3K5

ASK2 = system: T5, ASK2
T5 construct: gene MAP3K6

AURKA = system: AURKA
AURKB = system: AURKB
AURKC = system: AURKC
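Further: KINOMEscan kinase panel screen.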

SMILES | %Inh (ALK) | %Inh (AMPK-alpha1) | %Inh (AMPK-alpha2) | %Inh (ANKK1) | %Inh (ARK5) | %Inh (ASK1) | %Inh (ASK2) | %Inh (AURKA) | %Inh (AURKB) | %Inh (AURKC)
O=C(Nc1n[nH]c2nc(-c3ccccc3)c(Cl)cc12)C1CC1 [SB-734909] | 15% | 0% | 10% | 19% | 1% | 0% | 21% | 28% | 33% | 25%
CCS(=O)c1ccc(-c2coc3ccc(-c4nnc(C)o4)cc23)cc1 (stereo not drawn) | 5% | 26% | 1% | 30% | 0% | 0% | 0% | 16% | 1% | 0%
O=C(NCCNc1ccnc(Nc2ccc(F)cc2)n1)Nc1ccc2c(c1)OCO2 [GSK1379882] | 24% | 0% | 2% | 18% | 11% | 14% | 0% | 28% | 0% | 36%
COc1ccc(Nc2nccc(N3CCC(NS(=O)(=O)c4ccc(NC(C)=O)cc4)C3)n2)cc1 (stereo not drawn) [GSK1379729] | 16% | 20% | 17% | 8% | 25% | 7% | 9% | 7% | 14% | 30%
O=C1NC(=O)C(c2ccccc2)=C1Nc1cccc(O)c1 [SB-390534] | 0% | 0% | 0% | 0% | 0% | 0% | 4% | 12% | 35% | 0%
FC(F)(F)c1ccc(-c2ncn(CCCN3CCOCC3)c2-c2ccncc2)cc1 [SB-217780] | 0% | 9% | 4% | 0% | 0% | 0% | 0% | 0% | 0% | 27%
COc1cccc(-n2cnc3c(N)ncnc32)c1 [SKF-97416] | 56% | 2% | 15% | 14% | 0% | 4% | 35% | 0% | 31% | 5%
CCC(=O)c1c(-c2ccccc2)c2cc(Cl)ccc2c(=O)n1Cc1cc(S(C)(=O)=O)n(CCC(C)(C)O)n1 | 0% | 19% | 15% | 8% | 10% | 15% | 8% | 16% | 17% | 12%
O=c1cc(N2CCOCC2)nc2n(Cc3ccc(F)c(Cl)c3)ccn12 [GSK2297099] | 20% | 0% | 19% | 13% | 14% | 2% | 0% | 0% | 0% | 0%
COc1cc2ncn(-c3cc(OCc4ccncc4Br)c(C(N)=O)s3)c2cc1OC [GW854278] | 0% | 7% | 0% | 5% | 0% | 6% | 6% | 0% | 20% | 20%
CCc1ccc(-c2ccc3c(c2)-c2nn(C)cc2S(=O)(=O)N3C)cc1 | 10% | 0% | 9% | 0% | 13% | 0% | 0% | 0% | 6% | 0%
O=C(NCc1cccs1)c1cc(C(=O)c2c(Cl)cccc2Cl)c[nH]1 [GW823670] | 0% | 8% | 0% | 0% | 0% | 19% | 0% | 0% | 9% | 1%
CCn1c(-c2ccoc2)nc2cnccc21 [SB-733887] | 31% | 10% | 9% | 0% | 0% | 23% | 5% | 16% | 45% | 10%
CCCNC(=O)Nc1ccc(Oc2ncnc3ccn(C)c23)cc1 | 0% | 0% | 12% | 0% | 0% | 0% | 1% | 7% | 60% | 0%
Cc1nc(N(C)[C@H]2CN(C(=O)CC#N)CC[C@H]2C)c2cc[nH]c2n1 | 0% | 0% | 0% | 0% | 0% | 0% | 0% | 0% | 0% | 0%
Cl.NS(=O)(=O)c1cccc(Nc2cc(-c3ccc(F)cc3)n[nH]2)c1 [GW824645] | 0% | 0% | 18% | 0% | 0% | 0% | 0% | 4% | 29% | 0%
COc1cc(Nc2nccc(N3CCC(NC(=O)C4COc5ccccc5O4)C3)n2)cc(OC)c1OC (stereo not drawn) [GSK1379761] | 18% | 11% | 0% | 24% | 2% | 0% | 5% | 51% | 72% | 75%
Nc1ncnc2c1ncn2-c1cccc2ccccc12 [SKF-97184] | 0% | 0% | 21% | 0% | 0% | 0% | 0% | 0% | 28% | 0%
Cc1ccc(-c2ccc3c(ccc4sc5c(c43)NC[C@@H](C)N=C5N(C)C)n2)cn1 | 4% | 0% | 0% | 0% | 0% | 0% | 0% | 0% | 0% | 0%

SMILES | %Inh (ALK) | %Inh (AMPK-alpha1) | %Inh (AMPK-alpha2) | %Inh (ANKK1) | %Inh (ARK5) | %Inh (ASK1) | %Inh (ASK2) | %Inh (AURKA) | %Inh (AURKB) | %Inh (AURKC)
CCC(=O)c1c(-c2ccccc2)c2cc(Cl)ccc2c(=O)n1Cc1cc(S(C)(=O)=O)n(CC(N)=O)n1 | 0% | 0% | 0% | 0% | 0% | 0% | 0% | 0% | 0% | 0%
Cc1nnc(-c2ccc3ncn(-c4ccc(S(C)=O)cc4)c3c2)o1 (stereo not drawn) | 6% | 0% | 2% | 0% | 21% | 0% | 0% | 21% | 10% | 5%
O=C(Nc1n[nH]c2nc(-c3ccccc3)c(Br)cc12)C1CC1 [SB-708998] | 1% | 12% | 18% | 14% | 0% | 0% | 0% | 7% | 4% | 36%
Cc1nn2c(=O)cc(N3CCOCC3)nc2n1Cc1cccc(Cl)c1Cl [GSK2342769] | 29% | 0% | 2% | 0% | 20% | 5% | 7% | 0% | 3% | 0%
C[C@@H]1CC[C@H](C(=O)NC2CCCCC2)CN1c1cc(-c2ccc3c(N)n[nH]c3c2)nc(N)n1 [GSK2291363] | 29% | 7% | 14% | 20% | 6% | 9% | 7% |  | 24% | 69%
OCCCNc1nccc(-c2c(-c3cccc(C(F)(F)F)c3)nn3cc(C(F)(F)F)ccc23)n1 [GW630813] | 0% | 0% | 0% | 5% | 0% | 0% | 0% | 17% | 0% | 7%
COc1ccc(CNC(=O)NC2CCN(c3ccnc(Nc4ccc(F)cc4)n3)C2)cc1 (stereo not drawn) [GSK1379706] | 0% | 0% | 0% | 8% | 16% | 11% | 0% | 35% | 20% | 19%
Nc1n[nH]c2nnc(-c3ccccc3)c(-c3ccccc3)c12 [GW554060] | 35% | 0% | 14% | 0% | 9% | 0% | 4% | 0% | 35% | 13%
COc1cc(OC)cc(-c2cc3cnc(N)nc3nc2NC(=O)NC(C)(C)C)c1 | 0% | 0% | 15% | 0% | 0% | 0% | 0% | 0% | 0% | 0%
CCC(=O)c1c(-c2ccccc2)c2cc(Cl)ccc2c(=O)n1Cc1ccc(C(=O)O)cc1 | 0% | 0% | 0% | 0% | 6% | 0% | 0% | 0% | 19% | 0%
CCn1c(-c2nonc2N)nc2ccccc21 [SB-693162/GW549034] | 0% | 7% | 0% | 51% | 3% | 16% | 2% | 27% | 37% | 0%
COc1cc2nccc(Nc3ccc(OCc4ccc(NC(C)=O)cc4)cc3)c2cc1OC.Cl [GW440135] | 5% | 15% | 10% | 0% | 28% | 3% | 0% | 0% | 0% | 0%
Cc1ccc(Oc2ccc(Nc3ncnc4cc[nH]c34)cc2C)cn1 | 7% | 0% | 14% | 5% | 0% | 0% | 0% | 20% | 0% | 10%
Nc1n[nH]c2ncc(-c3ccccc3)cc12 [SB-517081] | 38% | 0% | 0% | 28% | 2% | 0% | 0% | 21% | 64% | 27%
Cc1cc(Nc2nc(-c3cccc(C)n3)nc3ccccc23)ccn1 [GW872411] | 0% | 0% | 0% | 0% | 9% | 0% | 0% | 3% | 14% | 0%
COc1cc2ncn(-c3cc(OCc4ccc(S(C)(=O)=O)cc4)c(C(N)=O)s3)c2cc1OC [GW869979] | 26% | 0% | 0% | 20% | 0% | 18% | 37% | 0% | 0% | 0%
CCS(=O)(=O)c1ccc(OC)c(Nc2ncc(-c3ccc(F)cc3)o2)c1.Cl [GW591947] | 22% | 8% | 17% | 7% | 3% | 0% | 0% | 3% | 0% | 26%
Fc1cccc(CSc2nnc(-c3ccc4c(c3)CCO4)o2)c1 | 79% | 13% | 17% | 35% | 11% | 11% | 22% | 9% | 20% | 0%
